Entries with a potency or affinity are not part of this list. Calls of active or inactive are those of the source.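 Rule for the calls: active = compounds lowering miR-122 whose fitted half-maximal concentration is at most twice the top tested dose; inconclusive = flat fit with moderate reduction, or poor fit quality; inactive = the rest.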
Test: miR-122 quantity in Huh7 after inhibitor exposure – cell-based, RT-qPCR, dry powder, orthogonal assay for miR-122 inhibitor project, dose response (AID 687041)

Question: Which outcome does the source give for `O=C(CN1CCOCC1)Nc1ccc(Br)cc1C(=O)c1ccccc1` here?
Answer: inactive

— PubChem BioAssay AID687041 (Broad Institute, 2013)
